KDM5B inhibitor – KDM5B demethylase inhibition | Potency, µM (top dose mostly 57.7 µM), most hits filed as inhibitors | AID 1347165 | 2.6% of 220,000 active | Q9UGL1 | KDM5B demethylase, FDH-coupled NADH fluorescence (FDH is formaldehyde dehydrogenase); active means well fitted inhibition curve with a large enough effect; further: nearly all actives have a fitted effect of over 70% in size
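Coupled FDH/NAD⁺ fluorescence readout. KDM5BΔAP 200 nM final; compound titration, 10 min RT preincubation; substrate mix 12.5 µM H3K4me3, 25 µM 2-OG, 50 µM Fe(II), 100 µM ascorbate, 0.25 mM NAD⁺, 0.25 U/mL FDH; ΔRFU over 30 min.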
Numbers stand for hits; i = inactive. This is one part of a sample in which hits are shown more often than they occur.

SMILES	KDM5B inhibitor
CCCNC(=O)NC(=O)CN(C)c1ccccc1	i
CC1CC(=O)Nc2ccccc2N1C(=O)Cn1cnc2c(Cl)cc(Cl)cc2c1=O (centres undefined)	i
Cc1ccsc1C(=O)N1CCCn2cc(-c3ccccc3)nc21	i
O=C(Cn1ccn2nc(-c3ccc4c(c3)OCO4)cc2c1=O)NCc1ccc(Cl)cc1	i
O=C(CCc1c[nH]c2ccccc12)NCCC12CC3CC(CC(C3)C1)C2	i
O=[N+]([O-])c1ccccc1S(=O)(=O)Nc1cccc(-n2cccn2)c1	i
CN1CCN(Cc2ccc(Nc3cnc4ccc(-c5ccccc5)nn34)cc2)CC1	i
Oc1ccc(C2CC3CC2C2C=CCC32)cc1 (centres undefined)	i
Cc1ccc(C)c(NC(=O)CCC2CCCC2)c1	i
COc1cccc(Nc2cnc3ccc(-c4ccccc4OC)nn23)c1	i
Cc1c(CC(=O)NC2CC2)c2c(n1Cc1ccc(F)cc1)CCCC2=O	i
COc1cccc(NC(=O)O[C@@H]2CO[C@H]3[C@@H]2OC[C@@H]3Nc2nccc(-c3cccc(F)c3)n2)c1	i
O=C(Cc1ccc(-c2ccccc2)cc1)NCCc1ccccn1	i
Cc1ccccc1CNC(=O)Cc1n[nH]c(=O)c2ccccc12	i
Cn1ccc2cc(S(=O)(=O)N3CCN(C(=O)Nc4ccccc4F)CC3)ccc21	i
CCC(=O)N1CCC(C(=O)O)CC1	i
CCCn1cc(-c2ccncc2)cc1C(=O)NCc1cccc(F)c1	25.1µM
COc1ccc(C)cc1NC(=O)C1CC(=O)N(c2n[nH]c3ccccc23)C1 (centres undefined)	i
NC(=O)Cn1ccc2cc(OCC3CCN(C(=O)CCc4ccccc4)CC3)cnc21	32µM
CCOC(=O)C1=C(C)NC2=C(C(=O)c3ccccc32)C1c1ccc(OCc2ccccc2)cc1 (centres undefined)	i
Cc1cc(=O)n(CC(=O)NC(C)C)c(N2CCc3ccccc3C2)n1	i
O=C(CCOc1ccccc1Cl)N1CCC(c2nnc3n2CCC3)CC1	i
CCn1cc(-c2ccc(Cl)cc2)cc1C(=O)NCc1ccncc1	i
C1=C(c2cc(-c3cccc4cn[nH]c34)cn3cncc23)CCOC1	31.6µM
COCc1nnc2n1CCC(NC(=O)c1ccn(C)n1)CC2 (centres undefined)	i
SMILES	KDM5B inhibitor
O[C@@H]1C[C@@H](c2nc(-c3ccccn3)no2)N(Cc2ccccc2)C1	i
O=C(NCc1ccc(-n2cccn2)cc1)c1cc(F)ccc1Br	i
COC(=O)CCNc1ccccc1	i
Cc1cn2nc(C(=O)NCc3ccccc3Cl)cc2c(=O)[nH]1	i
Cn1cccc1CN1CCCC2(C1)C(=NC1CCCC1)NC(=O)N2c1cc(F)cc(F)c1 (centres undefined)	i
CC(C)CN(CC(C)C)C[C@H]1O[C@H](Cc2cc(COc3ccccc3)on2)CC[C@@H]1O	i
CC(C)Sc1nnc(COc2ccc(Cl)cc2)n1C	i
COc1ccc(-n2nnnc2C2CCN(S(=O)(=O)c3cc(OC)ccc3OC)CC2)cc1	i
CCn1cc(-c2cc(C(=O)N3CCCCCC3)c3cccc(C)c3n2)cn1	32µM
Nc1nc2c(s1)C(c1cccc(F)c1)CC(=O)N2 (centres undefined)	i
Cc1cc(C)c(NC(=O)CCc2ccco2)c(Cl)c1	i
O=C(Nc1cc(C(F)(F)F)ccc1Cl)c1cccc(OCc2ccccc2)c1	i
NC(=O)c1ccc(Nc2cnc3ccc(-c4ccccc4)nn23)cc1	i
CC(C)NC(=O)CSc1nnc(-c2cccnc2)n1C	i
C=CCNC(=O)N[C@H]1CCN(C(=O)CSC)[C@@H]1C(=O)N[C@@H](Cc1cccs1)C(N)=O	i
COCCn1c(N2CCN(Cc3c(F)cccc3Cl)CC2)nc2c1c(=O)[nH]c(=O)n2C	i
CCc1nc(C)c(C(=O)N[C@H]2COC[C@H]2Cc2cc(C)no2)s1	i
CCOC(=O)c1ccc(N2CCN(CC)CC2)c(NC(=O)COc2ccc(OC)cc2)c1	i
CCn1nc(C(=O)N(Cc2ccc(OC)cc2)C(C)Cc2cccs2)c2ccccc2c1=O (centres undefined)	i
CCN1CCN(CCNc2ncncc2-c2nc(-c3ccccc3)no2)CC1	i
O=C(Cn1c(=O)n2nc(-c3cccc(F)c3)nc2c2ccccc21)NCc1ccc(Cl)cc1	i
COc1ccc(C(=O)N2CCC(N3CCCCCC3=O)CC2)cc1	i
Cc1nn(C)c(C)c1CCC(=O)Nc1nccs1	i
O=C(NCc1ccccc1)c1cc(Sc2cccc(Cl)c2)nc2ccccc12	i
O=C(C1CC12CCCC2)N1CCc2onc(-c3cccc(F)c3)c2C1 (centres undefined)	i
SMILES	KDM5B inhibitor
CC(Oc1ccccc1C#N)C(=O)NC1CC1 (centres undefined)	i
COc1cccc(CCC(=O)N2CCC(c3noc(-c4cnccn4)n3)C2)c1 (centres undefined)	i
O=C1CC(c2ccccc2)N(C(=O)CNC(=O)c2ccccn2)CCCCCN1 (centres undefined)	28µM
CCc1nc2c(c(-c3ccc(O)cc3)n1)CN(Cc1cccc3ccccc13)CC2	i
O=C(Nc1ccc2c(c1)OCCO2)C(=O)c1c[nH]c2ccc(F)cc12	i
O=C(C1COc2cc(S(=O)(=O)Nc3ccc(F)cc3)ccc2O1)N1CCCCC1 (centres undefined)	i
COc1cccc(-c2cc(-c3ccccc3)nc3c(C)noc23)c1	32µM
CC(=O)Nc1ccc(CC(=O)N2CCc3c(nc4cc(-c5ccccc5Cl)[nH]n4c3=O)C2)cc1	25µM
CC1(C(=O)NCC2CC2)CCCc2cnc(NCc3ccccc3)nc21 (centres undefined)	35.5µM
COc1ccc(CN(C)CC(O)COc2ccccc2C)c(OC)c1OC (centres undefined)	i
Cc1c(Cl)c(C(F)(F)F)nn1CC(=O)Nc1ccc(F)cc1F	i
CN(C)S(=O)(=O)c1ccc2oc(SCCOc3cccc(Br)c3)nc2c1	i
Cc1cc(C)cc(-n2cccc2)c1	i
CC(C)c1cc(C(=O)N2CCN(c3ncccc3C#N)CC2)n(C)n1	31.6µM
CC(C)n1nc(C(=O)Nc2ccc(F)c(F)c2)c2ccccc2c1=O	i
CN(CC(=O)Nc1ccccc1OCC(F)(F)F)S(=O)(=O)c1ccc2ccccc2c1	i
Cc1cc(CN(C)c2ccc(-c3nc(COc4ccccc4)no3)cn2)on1	35.5µM
COc1ccc(-c2noc([C@@H]3CCCN3C(=O)c3ccc(C)nc3)n2)cc1	i
NC(=O)[C@@H]1CN(C(=O)CCc2ccccc2)C[C@H]1COc1ccccc1	i
Cc1ccccc1-c1cn[nH]c1C1CCN(C(=O)c2cnn3ccccc23)CC1	22.4µM
CCS(=O)(=O)N1CCC(C(=O)Nc2ccc(Oc3ccccc3OC)cc2)CC1	i
O=C(c1ccn2cncc2c1)N1CCOCC1	i
O=C(c1ccoc1)N1CCC(Nc2cccn3ncnc23)CC1	13µM
